In the library only some 27% were active in any assay of this set; here they are far more common.
sEH act: activators of human soluble epoxide hydrolase | P34913 | activation, % at 2 µM | 91,000 compounds, 0.04% hits | purified human sEH enzymatic activity, activator screen; in the data active = activation above about 37%
CYP2C19 activ: cytochrome P450 2C19 (human) activation; P33261; recombinant CYP2C19, luciferin-H EGE luminescence; active compounds read high; 0 = fully inhibited enzyme, 1 = untreated enzyme; 96,000 tested, under 10 active; activation factor at 5 µM; AID 1025;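 active = activation factor of at least 2 at 5 µM in the primary screen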;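 note: 0 = wells with 2.5 mM tranylcypromine and 1 = vehicle-only wells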
sEH inhibitor: inhibitors of human soluble epoxide hydrolase | inhibition, % at 2 µM | recombinant human sEH enzymatic activity assay | 91,000 compounds, 0.34% hits; in the data active = inhibition above about 80%
CYP2C9 inhib: blocks human cytochrome P450 2C9. inhibition, % at 5 µM. CYP2C9 Supersomes, luciferin-H conversion, luminescence. P11712. AID 777. 96,000 compounds, 20% hits;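 active = blocking of liver enzyme CYP2C9 beyond about 50% at 5 µM, limit read from the data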
Target sequence (P11712 whole entry, looked up): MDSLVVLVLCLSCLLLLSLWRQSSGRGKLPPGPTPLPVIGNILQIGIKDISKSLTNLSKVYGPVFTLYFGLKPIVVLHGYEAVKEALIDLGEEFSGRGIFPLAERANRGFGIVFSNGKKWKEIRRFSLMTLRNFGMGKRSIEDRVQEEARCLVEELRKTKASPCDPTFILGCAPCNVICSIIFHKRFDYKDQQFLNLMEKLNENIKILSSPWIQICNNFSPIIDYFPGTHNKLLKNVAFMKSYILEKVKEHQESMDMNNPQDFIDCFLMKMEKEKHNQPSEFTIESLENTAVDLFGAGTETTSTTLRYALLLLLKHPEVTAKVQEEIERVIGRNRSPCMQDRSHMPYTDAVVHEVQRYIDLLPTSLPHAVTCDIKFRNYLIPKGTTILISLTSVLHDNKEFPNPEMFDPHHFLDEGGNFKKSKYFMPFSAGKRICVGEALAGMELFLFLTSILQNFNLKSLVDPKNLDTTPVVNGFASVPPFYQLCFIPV
CYP2C9 activ: increases human cytochrome P450 2C9 activity. activation factor at 5 µM. 96,000 compounds, 1.4% hits. P11712. recombinant CYP2C9, luciferin-H conversion, luminescence; active compounds read high; factor 1 = untreated enzyme, 0 = blocked;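 active = activation factor of 2 or more for CYP2C9 at a 5 µM dose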;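 note: 0 = sulfaphenazole-blocked wells and 1 = vehicle-only wells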
CYP2C19 inhib: blocks human cytochrome P450 2C19; P33261; CYP2C19 Supersomes, luciferin-H EGE luminescence, 30 min; inhibition, % at 5 µM; 96,000 compounds, 21% hits; AID 778;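 active = CYP2C19 inhibition above a set limit at 5 µM in the primary screen, cut at about 50% in these data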;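 note: plate controls were negative control wells for no effect and 2.5 mM tranylcypromine positive control for full effect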
* hit, by the source's call; x = no result given.

SMILES	sEH act	CYP2C19 activ	sEH inhibitor	CYP2C9 inhib	CYP2C9 activ	CYP2C19 inhib
CC(=O)N1CCc2cc(S(=O)(=O)NC(CC(C)C)C(=O)N3CCc4ccccc4C3)ccc21 (stereo unspecified)	-4	0.7	2	43	0.6	28
CCCNC(=O)CN(C)S(=O)(=O)c1c(C)cc(C)cc1C	-2	x	6	x	x	x
Cc1ccc(-n2c(SCC(=O)Nc3cc(C)on3)nc3c(c2=O)SC(C)C3)cc1 (stereo unspecified)	x	0.8	x	34	0.7	18
CCc1ccc(S(=O)(=O)NC(CC(=O)O)c2ccccc2)cc1 (stereo unspecified)	-2	1.1	6	18	0.8	-7
COc1ccc(Cl)cc1NC(=O)COC(=O)CCNC(C)=O	x	0.8	x	-94	1.9	18
Cc1ccc(-c2csc(N3CCC(C(N)=O)(N4CCCCC4)CC3)n2)cc1	-2	1.1	1	5	0.9	-8
CCOC(=O)c1ccc(NC(=O)NC2CC3CCC(C2)N3Cc2nnnn2C(C)(C)C)cc1 (stereo unspecified)	-67	1	67	16	0.8	-4
CC(NC(=O)CN1C(=O)NC(Cc2ccccc2)(Cc2ccccc2)C1=O)C12CC3CC(CC(C3)C1)C2 (stereo unspecified)	3	0.8	0	8	0.9	21
O=C(Nc1ccccn1)c1cccs1	6	1.1	-4	-16	1.2	-12
Cc1cc(C(=O)COC(=O)c2csc3c2CCCC3)c(C)n1C	x	1.1	x	-37	1.4	-8
CC(C)CC1CC(=O)OC1(C)C(=O)CSc1nc2ccccc2s1 (stereo unspecified)	-3	0.8	7	26	0.7	22
CC(=O)c1cc(-c2ccccc2)n(CC(=O)NC2CCCC2)c1C	-5	0.8	4	22	0.8	17
COCCN1Cc2cccc(C(=O)Nc3c(C)cccc3C)c2C1=O	16	0.6	-15	25	0.8	42
CCC(NC(=O)Cn1cnc2c(=O)n(C)c(=O)n(C)c21)c1ccccc1 (stereo unspecified)	-19	x	16	x	x	x
CCOC(=O)c1cnc(SCc2ccc(C(C)(C)C)cc2)nc1N	-12	1.1	10	70*	0.3	-6
Nc1nc(C2CC2)c(Sc2sc(N)nc2C2CC2)s1	5	0.4	-3	48	0.5	62*
CCOC(=O)C1CCCN(S(=O)(=O)c2ccc(F)c(C(=O)Nc3ccc(F)c(F)c3)c2)C1 (stereo unspecified)	-19	0.4	19	60*	0.4	59*
CC(C)C(NS(=O)(=O)c1ccc2c3c(cccc13)C(=O)N2)C(=O)O (stereo unspecified)	-5	1	7	3	1	-1
CCN(c1ccccc1)S(=O)(=O)c1ccc(N)c(OC)c1	-5	0.4	7	-184	2.8*	62*
O=C(Nc1ccc(Cl)cc1Cl)C1CCC(=O)N1Cc1ccccc1Cl (stereo unspecified)	-5	0.5	5	33	0.7	51*
O=C(COc1ccccc1F)c1ccc(O)cc1O	x	0.1	x	6	0.9	92*
CCCCCCNC(=O)c1c(O)c2ccccc2[nH]c1=O	-6	0.8	7	28	0.7	18
COC(=O)c1cccc(NC(=O)CSc2nnc(C)n2Cc2ccccc2)c1	x	0.3	x	89*	0.1	70*
c1cc2c3c(cccc3c1)NC1(CCCCC1)N2	12	0.3	-12	52*	0.5	72*
CC(C)(C)C(=O)Nc1cccc(C(=O)c2cccc(NC(=O)C(C)(C)C)c2)c1	-4	0.5	3	22	0.8	55*
SMILES	sEH act	CYP2C19 activ	sEH inhibitor	CYP2C9 inhib	CYP2C9 activ	CYP2C19 inhib
Cc1cccc(Nc2nc(-c3cccs3)cs2)n1	3	x	2	x	x	x
CCc1noc2c1/C(=N\O)CC(c1ccccc1)C2 (stereo unspecified)	-6	0.2	4	72*	0.3	76*
Cc1[nH]c2ccc(CNS(=O)(=O)c3ccc(S(=O)(=O)N4CCOCC4)cc3)cc2c1C	10	0.4	-8	71*	0.3	64*
Cc1nnc(SC(C)C(=O)Nc2ccc3c(c2)OCCO3)s1 (stereo unspecified)	x	0.9	x	20	0.8	8
c1ccc(N2CCN(c3ncnc4sc5c(c34)CCC5)CC2)cc1	30	0.2	-34	72*	0.3	75*
CCCNC(=O)COC(=O)c1ccccc1OCc1ccc(Cl)cc1	16	0.1	-17	78*	0.2	87*
CCOc1cc(CNc2ccc3c(c2)OCCO3)cc(Br)c1OC	10	0.1	-8	84*	0.2	94*
COc1cc(-c2noc(CCCC(=O)NC3CCCCC3)n2)cc(OC)c1OC	-33	0.3	32	9	0.9	66*
COc1ccccc1NC(=O)N1CCC(c2nnc(SCC(N)=O)n2C)CC1	-3	1.1	3	-1	1	-9
CC(Oc1ccc(Cl)cc1Cl)C(=O)Nc1ccncc1 (stereo unspecified)	-9	0	10	98*	0	100*
Cc1ccc(-c2cc(C(=O)NCC3CCCO3)no2)cc1 (stereo unspecified)	1	0.6	0	-12	1.1	44
Cc1ccccc1[C@@H]1C(C#N)=C(N)S[C@H]1C(=O)c1ccccc1	2	0	-1	98*	0	100*
CCOC(=O)c1[nH]c(C)c(C(=O)Nc2cc(Cl)ccc2C)c1C	x	1	x	-104	2*	-1
O=C1c2cccc3c(Nc4ccccc4Cl)c([N+](=O)[O-])cc(c23)C(=O)N1CCO	5	0.9	-6	23	0.8	14
Cc1ccc(N(C(=O)c2ccc(Br)o2)C2C=CS(=O)(=O)C2)cc1 (stereo unspecified)	2	0.7	-1	8	0.9	35
CCC(=O)N1CCN(c2ccc(Cl)cc2NC(=O)Cc2ccccc2)CC1	17	0.2	-14	79*	0.2	83*
C=CCn1c(SCC(=O)Nc2c(C)cccc2C)nnc1-c1cnccn1	3	0	-5	46	0.5	100*
O=C(C1CCCN(S(=O)(=O)c2cccc3nsnc23)C1)N1CCc2ccccc21 (stereo unspecified)	6	0.5	-5	74*	0.3	52*
N#Cc1cc2c(nc1SCC(O)CS(=O)(=O)Cc1ccccc1)CCCC2 (stereo unspecified)	0	0.8	5	58*	0.4	22
CCC(=O)c1ccc(N2CCN(C(=O)c3ccc(Br)cc3)CC2)c(F)c1	3	0.6	-2	14	0.9	39
O=C(COc1cccc2ccccc12)NNC(=O)Nc1ccccc1	-16	0.5	13	-104	2*	53*
COc1ccc(-n2c(=O)c3ccccc3n(CC(=O)NC3CCCCC3)c2=O)cc1	-4	1	6	13	0.9	-4
CCOc1ccc(CCNC(=O)C2CCCN(C(=O)N(C)C)C2)cc1OCC (stereo unspecified)	0	x	2	x	x	x

High-throughput results as filed in PubChem.
